# From PubChem BioAssay (EPA / NIEHS)
# Active and inactive are the calls of the source. Rule for the calls: active = hit-call score of the fitted dose curve at least 0.9, where 1 is the maximum; inactive = score below 0.9.
# Experiment: ATG_ISRE_CIS: Attagene CIS-FACTORIAL HepG2 Assay for human Interferon Regulatory Factor 1 (IRF1) binding to an Interferon-Stimulated Response Element (ISRE) (AID 2282948)
# Details: HepG2 ISRE cis-reporter (Attagene), mRNA transcription readout; actives raise or lower the signal
# Method in brief: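 Transfected HepG2 (multiple reporter transcription units, cis elements) dosed 24 h. RNA → oligo(dT) RT → PCR → 6-FAM primer extension → HpaI → CE. DMSO = negative control/baseline.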
Structure (SMILES),AC50,outcome
COc1cc(-c2nc(NC(=O)c3cc4cc(C)cc(C)c4n3CC(=O)O)sc2CCC2CCCCC2)c(OC)cc1Cl,12.7 µM (active),
CCCCCCCCCCCC(=O)OC,,inactive
COCCOCCOC,,inactive
CCCCCCCCCCO,,inactive
CCOC(=O)C(C)(C)Oc1ccc(Cl)cc1,,inactive
CC(CO)OC(C)CO (centres undefined) (tested in a mixture with another compound),,inactive
CCc1c(C(=O)NN2CCCCC2)nn(-c2ccc(Cl)cc2Cl)c1-c1ccc(Br)cc1,3.67 µM (active),
CNC(=O)[C@H]1O[C@@H](n2cnc3c(NCc4cc(Cl)ccc4OCc4cc(C)no4)ncnc32)[C@H](O)[C@@H]1N,,inactive
C[Si]1(C)O[Si](C)(C)O[Si](C)(C)O[Si](C)(C)O1,,inactive
CCCCc1ccc2c(n1)[C@@H](c1ccc(OC)cc1C[C@H](C)C(=O)O)[C@H](C(=O)O)[C@H]2c1ccc2c(c1)OCO2,,inactive
O=C(O)CCCCC(=O)O,,inactive
CCCCN(CCCC)CCCC,,inactive
CN[C@H]1CC[C@@H](c2ccc(Cl)c(Cl)c2)c2ccc(S(N)(=O)=O)cc21,,inactive
Cc1cc(=O)[nH]c(=S)[nH]1,,inactive
Cc1nc(-c2ccc3c(c2)CCN(CCC2CCC(NC(=O)/C=C/c4ccc(F)cc4)CC2)CC3)no1 (centres undefined),,inactive
Cc1ccc(Cl)cc1,,inactive
NC(=O)Cn1c(=O)cc(CCN2CCN(c3nccc4sccc34)CC2)c2ccc(F)cc21,,inactive
Cc1ccccc1Cl,,inactive
COc1cc(/C=C/C(=O)CC(=O)/C=C/c2ccc(O)c(OC)c2)ccc1O,33.4 µM (active),
Nc1nc(N)c2nc(CNc3ccc(C(=O)N[C@@H](CCC(=O)O)C(=O)O)cc3)cnc2n1,,inactive
COc1cc(S(=O)(=O)O)c(C)cc1N=Nc1c(O)ccc2cc(S(=O)(=O)O)ccc12,,inactive
CN1CCN(Cc2cc(-c3ccc4[nH]c(=O)oc4c3)co2)[C@@H](c2ccc(F)cc2)C1,18 µM (active),
FC(F)(F)C(F)(F)C(F)(F)C(F)(F)C(F)(F)C(F)(F)CCI,,inactive
Cc1nc(C)nc(N2C[C@@H](C)N(c3ccnc([C@@H](C)O)n3)[C@@H](C)C2)n1,,inactive
NS(=O)(=O)c1cc2c(cc1Cl)NCNS2(=O)=O,,inactive
Cc1c(C(=O)O)c(O)cc2c1C(=O)c1c(O)c([C@@H]3O[C@H](CO)[C@@H](O)[C@H](O)[C@H]3O)c(O)c(O)c1C2=O,,inactive
Cc1cc(NC(=O)C(=O)O)cc(C)c1Oc1ccc(O)c2c1CCC2,,inactive
O=C(O)Cc1ccccc1Nc1c(Cl)cccc1Cl,,inactive
O=c1[nH]cc(F)c(=O)[nH]1,,inactive
